PubChem BioAssay AID1159580 (chemical genetic matrix, 2015)
Where “and” joins values, the source holds several entries; their conditions need not be identical. Equal entries are not always repeated. Hit rate of the full screen: of about 5,500 compounds, about 2,000 (36%) were called active. About 18% were inconclusive and are not listed. Rule as the data show it: active = normalized growth mostly below about 0.91 (no sharp cut-off); inconclusive = no clear call, values can overlap the other calls; inactive = mostly above about 0.92. Some of the results follow.

Experiment: chemical genetic growth profiling, strain panel (AID 1159580);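 also: tested at 20 µM; growth read once vehicle control cultures reached saturation at 30 °C; 1 = growth at the plate median or of vehicle wells; lower values mean less growth of the strain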
Conditions: S. cerevisiae deletion strains, growth OD

Measured: normalized growth

O=C1OCCN1/N=C\c1ccc([N+](=O)[O-])o1
0.883 (inactive) and 0.85 (active): locus YJL095W, strain BCK1, stronger effect = lower value
active: locus YAL026C, strain drs2, stronger effect = lower value 0.889 | locus YDR162C, strain NBP2, stronger effect = lower value 0.771 | locus YDR392W, strain spt3, stronger effect = lower value 0.72 | locus YDR502C, strain sam2, stronger effect = lower value 0.92 | locus YER155C, strain BEM2 (second series), stronger effect = lower value 0.788 | locus YGL086W, strain mad1, stronger effect = lower value 0.923 | locus YJR043C, strain POL32, stronger effect = lower value 0.762
inactive: locus YAL013W, strain DEP1, stronger effect = lower value 0.986 | locus YAL021C, strain ccr4, stronger effect = lower value 0.961 | locus YAL030W, strain snc1, stronger effect = lower value 0.999 | locus YBL061C, strain skt5, stronger effect = lower value 1 | locus YBR009C, strain hhf1, stronger effect = lower value 0.97 | locus YBR021W, strain FUR4, stronger effect = lower value 1.03 | locus YBR023C, strain chs3, stronger effect = lower value 1 | locus YBR171W, strain sec66, stronger effect = lower value 0.987 | locus YBR229C, strain ROT2, stronger effect = lower value 0.999 | locus YBR231C, strain swc5, stronger effect = lower value 0.929 | locus YBR279W, strain paf1, stronger effect = lower value 0.986 | locus YCL011C, strain gbp2, stronger effect = lower value 0.991 | locus YCL016C, strain dcc1, stronger effect = lower value 0.935 | locus YCL029C, strain bik1, stronger effect = lower value 0.97 | locus YCL061C, strain MRC1, stronger effect = lower value 0.987 | locus YCL069W, strain vba3, stronger effect = lower value 0.993 | locus YCR088W, strain abp1, stronger effect = lower value 0.976 | locus YDL005C, strain med2, stronger effect = lower value 0.998 | locus YDL035C, strain GPR1, stronger effect = lower value 0.913 | locus YDL040C, strain nat1, stronger effect = lower value 1 | locus YDL074C, strain BRE1, stronger effect = lower value 0.885 | locus YDL101C, strain DUN1, stronger effect = lower value 0.95 | locus YDL185W, strain tfp1, stronger effect = lower value 0.993 | locus YDL192W, strain arf1, stronger effect = lower value 0.99 | locus YDR001C, strain nth1, stronger effect = lower value 1 | locus YDR069C, strain doa4, stronger effect = lower value 0.928 | locus YDR101C, strain arx1, stronger effect = lower value 0.92 | locus YDR137W, strain rgp1, stronger effect = lower value 0.901 | locus YDR150W, strain NUM1, stronger effect = lower value 1.01 | locus YDR159W, strain sac3, stronger effect = lower value 1.01 | locus YDR195W, strain ref2 1.14 | locus YDR297W, strain sur2, stronger effect = lower value 0.992 | locus YDR318W, strain mcm21, stronger effect = lower value 0.919 | locus YDR334W, strain swr1, stronger effect = lower value 1.01 | locus YDR335W, strain msn5, stronger effect = lower value 0.975 | locus YDR388W, stronger effect = lower value 0.982 | locus YEL003W, strain gim4, stronger effect = lower value 0.916 | locus YEL037C, strain rad23, stronger effect = lower value 0.986 | locus YEL061C, strain CIN8 (second series), stronger effect = lower value 1 | locus YEL061C, strain CIN8, stronger effect = lower value 0.999 | locus YER015W, strain faa2, stronger effect = lower value 0.986 | locus YER016W, strain bim1, stronger effect = lower value 0.932 | locus YER110C, stronger effect = lower value 0.979 | locus YER111C, strain swi4, stronger effect = lower value 1.01 | locus YER155C, strain BEM2, stronger effect = lower value 0.996 | locus YER167W, strain BCK2, stronger effect = lower value 0.978 | locus YFR010W, strain ubp6, stronger effect = lower value 0.919 | locus YGL078C, strain dbp3, stronger effect = lower value 0.955 | locus YGL167C, strain pmr1, stronger effect = lower value 1 | locus YGL173C, strain kem1, stronger effect = lower value 0.982 | locus YGL227W, strain vid30, stronger effect = lower value 1 | locus YGL240W, strain doc1, stronger effect = lower value 0.935 | locus YGL248W, strain PDE1, stronger effect = lower value 0.944 | locus YGL253W, strain hxk2, stronger effect = lower value 0.934 | locus YGR135W, strain pre9, stronger effect = lower value 0.936 | locus YGR252W, strain gcn5, stronger effect = lower value 0.808 | locus YHR013C, strain ard1, stronger effect = lower value 1.01 | locus YHR027C, strain rpn1, stronger effect = lower value 0.967 | locus YHR030C, strain SLT2, stronger effect = lower value 1 and 0.876 | locus YHR079C, strain IRE1 (second series), stronger effect = lower value 0.937 | locus YHR079C, strain IRE1, stronger effect = lower value 0.88 | locus YHR094C, strain hxt1, stronger effect = lower value 0.999 | locus YHR129C, strain ARP1, stronger effect = lower value 0.992 | locus YHR142W, strain chs7, stronger effect = lower value 0.967 | locus YHR200W, strain rpn10, stronger effect = lower value 0.995 | locus YIL066C, strain RNR3, stronger effect = lower value 0.997 | locus YIL073C, strain SPO22, stronger effect = lower value 0.761 | locus YIL125W, strain kgd1, stronger effect = lower value 0.974 | locus YIR030C, strain dcg1, stronger effect = lower value 0.967 | locus YJL092W, strain hpr5, stronger effect = lower value 0.937 | locus YJL095W, strain BCK1 (second series), stronger effect = lower value 1.02 | locus YJL115W, strain asf1, stronger effect = lower value 0.982 | locus YJL129C, strain trk1, stronger effect = lower value 1.09 | locus YJL134W, strain LCB3, stronger effect = lower value 0.998 | locus YJL154C, strain vps35, stronger effect = lower value 0.993 | locus YJL164C, strain tpk1, stronger effect = lower value 0.962 | locus YJL166W, strain qcr8, stronger effect = lower value 0.985 | locus YJL168C, strain set2, stronger effect = lower value 0.999 | locus YJL187C, strain SWE1 (second series), stronger effect = lower value 0.971 | locus YJL187C, strain SWE1, stronger effect = lower value 1 | locus YJR066W, strain TOR1, stronger effect = lower value 0.826
